Results published in PubChem BioAssay (NCATS).
A number with no mark means an inactive call. Results filed as inconclusive are left out. Where a call stands in place of a potency, no number is given. Calls of active or inactive are those of the source. The call rests on the fitted dose curve; in most records, active means well fitted curve in the direction sought with a large enough effect; inconclusive means small, poorly fitted or top-dose-only effect, or another doubt; inactive means no such curve, though single readings can be large; an effect the other way counts as inactive or inconclusive.

How the values were obtained:
[1] = Cell Viability - H-4-II-E (AID 543);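 further: cells exposed to compound for 40 hours; nearly all actives have a fitted effect of over 35% in size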; further: potency means the concentration at half of the fitted maximal effect
Method in brief: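 Luminescent ATP signal (CellTiter-Glo) served as the viability read-out, with cytotoxicity seen as a concentration-dependent ATP drop. Cells were treated for 40 hours in complete medium. AC50 values derive from Hill-equation modelling.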

[2] = Cell Viability - SH-SY5Y (AID 544); conditions: SH-SY5Y neuroblastoma cell viability; viability change, negative = cytotoxic: at 92.2 µM (top of the series);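 further: cells exposed to compound for 40 hours; nearly all actives have a fitted effect of over 55% in size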; further: potency means the concentration at half of the fitted maximal effect
Method in brief: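 Luminescent ATP read-out (CellTiter-Glo) measures loss of viable SH-SY5Y neuroblastoma cells after 40 hr compound exposure at 37 °C. AC50 values derive from standard Hill modelling of qHTS concentration-response data.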

[3] = Cell Viability - Renal Proximal Tubule (AID 545);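 further: cells exposed to compound for 40 hours; nearly all actives have a fitted effect of over 40% in size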
Method in brief: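 Rat kidney proximal tubule cells, freshly isolated; 1000 cells/well, 5 hr settle, compound 40 hr 37 °C. CellTiter-Glo 20 min RT, luminescence read. AC50 by standard Hill fit.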

[4] = Cellular Toxicity (caspase-3) Jurkat (AID 655); conditions: Jurkat caspase-3 activation, luminescence; caspase-3 activation: at 92.2 µM (top of the series), DMSO = 0%, tamoxifen = 100%;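 further: cells exposed to compound for 16 h at 37 °C before reading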; further: potency means the concentration at half of the fitted maximal effect
Method in brief: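 Luminescent caspase-3/7 readout (aminoluciferin substrate cleavage) in human T-cell leukemia Jurkat cells after 16 hr compound exposure. Concentration-response normalized to DMSO and 100 uM tamoxifen; AC50 by standard Hill equation.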

[5] = Cellular Toxicity (caspase-3) HUV-EC-C (AID 656)
Method in brief: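 Luminescent caspase-3/7 activation (aminoluciferin substrate cleavage) in HUV-EC-C cells after 16 hr compound exposure, 37°C. Signal normalized to DMSO basal and 100 uM tamoxifen as 100%; AC50 from concentration-response fitted with the Hill equation.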

[6] = Cellular Toxicity (caspase-3) SHSY5Y (AID 657);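 further: cells exposed to compound for 16 hours at 37 °C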
Method in brief: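 Luminescent caspase-3/7 readout (aminoluciferin release) in SH-SY5Y cells after 16 h compound exposure in complete medium. Activity scaled between DMSO basal and 10 uM staurosporine as 100%; concentration-response fitted to Hill equation for AC50.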

[7] = Cellular Toxicity (caspase-3) BJ (AID 658);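 further: cells exposed to compound for 16 hours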
Method in brief: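 BJ human foreskin fibroblasts, 1000 cells/well, treated 16 hours at 37 °C in complete medium; caspase 3/7 activity by Caspase-Glo luminescence after 1 hr at room temperature. Normalized to DMSO and 10 uM staurosporine; AC50 from Hill fits.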

[8] = Cellular Toxicity (caspase-3) MRC-5 (AID 659);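 further: cells exposed to compound for 16 h at 37 °C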
Method in brief: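 MRC-5 human normal lung fibroblasts, 1500 cells/well, treated 16 h at 37 °C in complete medium. Caspase 3/7 measured by Caspase-Glo luminescence after 1 h at room temperature. Normalized to DMSO and 10 uM staurosporine; AC50 from Hill fit.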

[9] = Cellular Toxicity (caspase-3) HepG2 (AID 654);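 further: cells exposed to compound for 16 hours before reading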
Method in brief: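 Cells plated 5 hr at 37 °C, compound added, incubated 16 hr at 37 °C. Caspase-Glo 3/7 reagent followed, 20 min at room temperature, then luminescence read. Activation scored as signal increase; AC50 from Hill fit.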

[10] = Cell Viability - Mesenchymal (AID 546);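 further: cells exposed to compound for 40 hours before reading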; further: potency means the concentration at half of the fitted maximal effect
Method in brief: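 Human kidney mesenchymal cells from normal renal glomeruli, 1000 cells/well, rested 5 hr at 37 °C, then treated 40 hr at 37 °C in complete medium. Cellular ATP read by CellTiter-Glo luminescence; AC50 from Hill-equation fits.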

Row | Compound | Potency [1] | Potency [2] | Potency [3] | caspase-3 activation [4] [%] | outcome [5] | outcome [6] | outcome [7] | outcome [8] | Potency [9] | Potency [10] | viability change, negative = cytotoxic [2] | Potency [4]
1 | CC(C)c1ccccc1 | inactive | inactive | inactive | -0.787 | inactive | inactive | inactive | inactive |  |  |  | 
2 | O=C(O)CCSSCCC(=O)O | inactive | inactive | inactive | 0.0924 | inactive |  | inactive | inactive | inactive |  |  | 
3 | CCOc1cc(OCC)c(C(C)=O)cc1OCC | inactive | inactive |  | -0.274 | inactive | inactive | inactive | inactive | inactive | inactive |  | 
4 | Cc1ccc(C)cc1 | inactive | inactive | inactive | 2.23 | inactive | inactive | inactive | inactive | inactive |  |  | 
5 | Cc1cc([N+](=O)[O-])ccc1N | inactive | inactive | inactive | -1.03 | inactive |  | inactive | inactive | inactive |  |  | 
6 | Nc1cccc(C(F)(F)F)c1 | inactive | inactive | inactive |  | inactive |  | inactive | inactive | inactive |  |  | 
7 | ClC/C=C/CCl | inactive | inactive | inactive | 1.47 | inactive | inactive | inactive | inactive | inactive |  |  | 
8 | Clc1ccc(Cl)c(Cl)c1Cl | inactive | inactive | inactive | -1.65 | inactive | inactive | inactive | inactive | inactive |  |  | 
9 | C1COC1 | inactive | inactive | inactive | -0.0782 | inactive | inactive | inactive | inactive | inactive |  |  | 
10 | CC(N)CN (stereo unspecified) | inactive | inactive | inactive | 2.43 | inactive | inactive | inactive | inactive | inactive |  |  | 
11 | Nc1ccc(Cl)cc1[N+](=O)[O-] | inactive | inactive |  | -0.00309 | inactive | inactive | inactive | inactive | inactive | inactive |  | 
12 | C/C=C(/C)C#N | inactive | inactive | inactive | 1.22 | inactive | inactive | inactive | inactive |  |  |  | 
13 | CC=C(Cl)Cl | inactive | inactive | inactive | -0.538 | inactive | inactive | inactive | inactive | inactive |  |  | 
14 | CCOCC(=O)O | inactive | inactive | inactive |  | inactive | inactive | inactive | inactive |  |  |  | 
15 | CCC=O | inactive | inactive | inactive | 3.47 | inactive | inactive | inactive | inactive |  |  |  | 
16 | Cc1ccccc1C#N | inactive | inactive | inactive | 0.133 | inactive |  | inactive | inactive | inactive |  |  | 

Row | Compound | Potency [1] | Potency [2] | Potency [3] | caspase-3 activation [4] [%] | outcome [5] | outcome [6] | outcome [7] | outcome [8] | Potency [9] | Potency [10] | viability change, negative = cytotoxic [2] | Potency [4]
17 | Cc1ccccc1C(=O)O | inactive | inactive | inactive | -1.34 | inactive | inactive | inactive | inactive | inactive |  |  | 
18 | CC1=C(/C=C/C(C)=C/C=C/C(C)=C\C=O)C(C)(C)CCC1 | 12.6 µM (active) | 20 µM (active) |  |  |  |  | inactive |  |  | 12.6 µM (active) |  | 
19 | Fc1ccccc1 | inactive | inactive |  |  | inactive | inactive | inactive | inactive | inactive | inactive |  | 
20 | Cc1ccc2ncccc2c1 | inactive | inactive |  |  | inactive | inactive | inactive | inactive | inactive | inactive |  | 
21 | Cc1ccc2oc(=O)ccc2c1 | inactive |  |  | 0.624 | inactive | inactive | inactive | inactive | inactive | inactive |  | 
22 | O=C(O)/C=C/C(=O)O | inactive | inactive |  | 1.23 | inactive | inactive | inactive | inactive | inactive | inactive |  | 
23 | CCCOCC(C)O (stereo unspecified) | inactive |  | inactive | 3.45 | inactive | inactive | inactive | inactive | inactive |  |  | 
24 | CCCC=O | inactive | inactive |  | -0.873 | inactive | inactive | inactive | inactive | inactive | inactive |  | 
25 | CCCCCCCCCCCCC1CO1 (stereo unspecified) | inactive | inactive |  | -0.853 | inactive | inactive | inactive | inactive | inactive |  |  | 
26 | CC(=O)OCCC(C)C | inactive | inactive |  | 0.836 | inactive | inactive | inactive | inactive | inactive | inactive |  | 
27 | Cc1nc2ccc(Cl)cc2[nH]1 | inactive | inactive |  | 0.744 | inactive |  | inactive | inactive | inactive | inactive |  | 
28 | NC(=O)NC(N)=O | inactive | inactive |  | 0.487 | inactive |  | inactive | inactive | inactive | inactive |  | 
29 | Clc1cc(Cl)cc(Cl)c1 | inactive | inactive |  | 0.897 | inactive | inactive | inactive | inactive | inactive | inactive |  | 
30 | O=Nc1ccc(NO)cc1 | inactive |  |  |  | inactive | inactive | inactive | inactive | inactive |  | -93.1% (active) | 31.6 µM (active)
31 | CN(C)CCCCl | inactive | inactive |  | 1.76 | inactive | inactive | inactive | inactive | inactive | inactive |  | 
